Holding throughout (assay): phage ELISA signal ratio (GST-PRM binding over GST background); higher = stronger binding of peptide-phage to the PRM
A general note: An ELISA detects its analyte on a solid surface through an enzyme-linked reagent.

Assay [1] addresses T1, NFKBIA 70-282 EF-hand_6 (domain begin residue: 70, domain end residue: 282), P25963.
T1 chain: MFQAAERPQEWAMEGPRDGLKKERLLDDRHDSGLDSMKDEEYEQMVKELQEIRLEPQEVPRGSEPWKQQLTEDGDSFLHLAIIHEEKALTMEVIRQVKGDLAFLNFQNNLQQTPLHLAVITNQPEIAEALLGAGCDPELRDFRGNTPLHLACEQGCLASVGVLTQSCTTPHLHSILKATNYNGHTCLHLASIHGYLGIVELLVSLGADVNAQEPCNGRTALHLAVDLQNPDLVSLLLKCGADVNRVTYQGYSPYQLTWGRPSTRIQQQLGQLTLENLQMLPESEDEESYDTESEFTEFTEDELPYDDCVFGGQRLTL
The procedure, abridged:
(§1)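 Human peptide recognition domains were expressed in 96-well plates as fusions to the C-terminus of glutathione S-transferase (GST) and selected against an M13 phage library displaying randomized hexadecapeptides, cysteine-free and glycine-flanked, on the gene-8 major coat protein. Five selection rounds were run, and approximately 48 individual clones from rounds 4 and 5 were tested by phage ELISA. Each value is the ELISA signal on the GST-domain fusion divided by the signal on GST alone. Positive clones were sequenced.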

Assay [2] addresses T2, NR1D2 386-579 Hormone_recep (domain begin residue: 386, domain end residue: 579), Q14995.
T2 chain: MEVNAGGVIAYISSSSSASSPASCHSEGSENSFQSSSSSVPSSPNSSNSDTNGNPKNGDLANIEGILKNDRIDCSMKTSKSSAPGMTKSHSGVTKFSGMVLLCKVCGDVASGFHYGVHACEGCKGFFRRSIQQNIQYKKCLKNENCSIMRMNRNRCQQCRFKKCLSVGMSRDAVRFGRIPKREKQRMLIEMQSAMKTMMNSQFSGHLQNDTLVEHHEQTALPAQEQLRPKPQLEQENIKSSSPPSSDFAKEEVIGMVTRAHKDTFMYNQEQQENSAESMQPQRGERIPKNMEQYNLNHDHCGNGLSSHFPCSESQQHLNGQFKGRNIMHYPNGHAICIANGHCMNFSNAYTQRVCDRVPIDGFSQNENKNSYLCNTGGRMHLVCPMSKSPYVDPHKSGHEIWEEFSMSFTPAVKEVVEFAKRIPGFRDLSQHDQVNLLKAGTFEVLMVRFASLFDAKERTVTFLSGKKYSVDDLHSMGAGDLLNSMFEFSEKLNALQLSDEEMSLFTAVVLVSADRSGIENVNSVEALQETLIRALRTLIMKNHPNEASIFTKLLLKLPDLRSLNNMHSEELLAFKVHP
In outline: as §1

The target in assay [3] is T3, NR1H2 203-460 Hormone_recep (domain begin residue: 203, domain end residue: 460), P55055.
T3 chain: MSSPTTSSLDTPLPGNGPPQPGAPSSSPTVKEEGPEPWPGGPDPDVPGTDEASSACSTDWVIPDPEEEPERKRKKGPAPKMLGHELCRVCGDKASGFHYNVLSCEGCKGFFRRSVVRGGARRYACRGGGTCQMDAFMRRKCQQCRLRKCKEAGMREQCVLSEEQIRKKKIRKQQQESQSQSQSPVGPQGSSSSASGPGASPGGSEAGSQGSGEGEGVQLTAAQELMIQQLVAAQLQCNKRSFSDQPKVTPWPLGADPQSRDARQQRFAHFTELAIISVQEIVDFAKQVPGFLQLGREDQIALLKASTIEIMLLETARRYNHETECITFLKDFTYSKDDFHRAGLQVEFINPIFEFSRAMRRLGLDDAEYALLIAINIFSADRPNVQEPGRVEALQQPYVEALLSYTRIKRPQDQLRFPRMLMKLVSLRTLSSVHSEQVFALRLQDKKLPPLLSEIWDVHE
In outline: as §1

In assay [4] the target is T4, NR4A2 327-598 Hormone_recep (domain begin residue: 327, domain end residue: 598), P43354.
T4 chain: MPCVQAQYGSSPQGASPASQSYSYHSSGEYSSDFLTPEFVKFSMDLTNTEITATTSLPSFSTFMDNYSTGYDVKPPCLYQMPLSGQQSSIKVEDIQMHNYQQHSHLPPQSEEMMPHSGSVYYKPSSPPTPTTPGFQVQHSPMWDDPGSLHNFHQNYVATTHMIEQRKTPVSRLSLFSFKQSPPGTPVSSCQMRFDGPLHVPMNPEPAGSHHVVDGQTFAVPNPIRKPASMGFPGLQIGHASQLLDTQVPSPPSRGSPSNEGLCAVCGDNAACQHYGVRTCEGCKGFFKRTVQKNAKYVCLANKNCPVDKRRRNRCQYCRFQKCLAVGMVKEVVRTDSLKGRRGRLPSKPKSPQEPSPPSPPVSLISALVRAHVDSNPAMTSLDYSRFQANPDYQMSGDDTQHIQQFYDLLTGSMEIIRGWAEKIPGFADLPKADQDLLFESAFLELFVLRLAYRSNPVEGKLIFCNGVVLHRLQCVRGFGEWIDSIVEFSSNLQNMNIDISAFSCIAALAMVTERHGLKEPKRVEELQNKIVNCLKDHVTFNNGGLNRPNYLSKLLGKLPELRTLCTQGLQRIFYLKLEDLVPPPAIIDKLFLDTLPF
In outline:
as §1

Assay [5] has as its target T5, NR1H3 204-447 Hormone_recep (domain begin residue: 204, domain end residue: 447), Q13133.
T5 chain: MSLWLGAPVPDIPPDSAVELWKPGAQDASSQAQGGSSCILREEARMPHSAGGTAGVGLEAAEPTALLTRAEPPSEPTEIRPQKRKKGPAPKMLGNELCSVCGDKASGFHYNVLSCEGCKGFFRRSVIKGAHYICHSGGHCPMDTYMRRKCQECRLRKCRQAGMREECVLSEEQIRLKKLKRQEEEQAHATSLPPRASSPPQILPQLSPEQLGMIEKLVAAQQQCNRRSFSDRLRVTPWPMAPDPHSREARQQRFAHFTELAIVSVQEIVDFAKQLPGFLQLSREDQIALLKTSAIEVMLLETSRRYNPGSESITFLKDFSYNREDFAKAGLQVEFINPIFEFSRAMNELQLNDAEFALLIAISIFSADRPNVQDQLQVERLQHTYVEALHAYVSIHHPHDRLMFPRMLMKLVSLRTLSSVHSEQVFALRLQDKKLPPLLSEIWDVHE
The procedure, abridged:
as §1

For assay [6], the target named is T6, NR2C1 355-603 Hormone_recep (domain begin residue: 355, domain end residue: 603), P13056.
T6 chain: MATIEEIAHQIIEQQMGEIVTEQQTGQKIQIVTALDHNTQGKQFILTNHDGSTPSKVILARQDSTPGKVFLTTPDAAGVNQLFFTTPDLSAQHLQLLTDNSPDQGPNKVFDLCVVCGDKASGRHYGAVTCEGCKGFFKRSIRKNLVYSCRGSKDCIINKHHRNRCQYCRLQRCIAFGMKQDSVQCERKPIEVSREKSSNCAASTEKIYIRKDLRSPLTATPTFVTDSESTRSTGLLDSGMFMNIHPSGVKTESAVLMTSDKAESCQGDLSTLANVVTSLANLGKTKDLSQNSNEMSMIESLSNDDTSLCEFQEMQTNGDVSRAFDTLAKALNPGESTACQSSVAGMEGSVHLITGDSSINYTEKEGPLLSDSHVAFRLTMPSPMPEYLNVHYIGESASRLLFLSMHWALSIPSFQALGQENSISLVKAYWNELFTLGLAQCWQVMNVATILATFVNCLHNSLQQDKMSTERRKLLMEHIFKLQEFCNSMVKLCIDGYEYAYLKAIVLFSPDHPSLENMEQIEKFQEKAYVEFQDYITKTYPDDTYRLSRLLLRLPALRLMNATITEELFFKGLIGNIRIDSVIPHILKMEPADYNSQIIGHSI
In outline:
as §1

For assay [7], the target named is T7, MYL6 4-151 EF-hand_6 (domain begin residue: 4, domain end residue: 151), P60660.
T7 chain: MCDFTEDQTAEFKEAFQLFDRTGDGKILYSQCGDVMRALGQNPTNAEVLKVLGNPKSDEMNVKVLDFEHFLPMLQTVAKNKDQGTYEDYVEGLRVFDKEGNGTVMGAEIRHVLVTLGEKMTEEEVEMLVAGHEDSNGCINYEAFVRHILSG
The procedure, abridged:
as §1

In assay [8] the target is MSH6 89-203 PWWP (domain begin residue: 89, domain end residue: 203), P52701. The procedure, abridged: as §1
In assay [9] the target is SETD1A 2-220 RRM_1 (domain begin residue: 2, domain end residue: 220), O15047. The procedure, abridged: as §1

We go through 14 molecules from the supplement of paper PMC7724964.

Chain of MSH6 89-203 PWWP (domain begin residue: 89, domain end residue: 203), P52701 (P52701 whole entry): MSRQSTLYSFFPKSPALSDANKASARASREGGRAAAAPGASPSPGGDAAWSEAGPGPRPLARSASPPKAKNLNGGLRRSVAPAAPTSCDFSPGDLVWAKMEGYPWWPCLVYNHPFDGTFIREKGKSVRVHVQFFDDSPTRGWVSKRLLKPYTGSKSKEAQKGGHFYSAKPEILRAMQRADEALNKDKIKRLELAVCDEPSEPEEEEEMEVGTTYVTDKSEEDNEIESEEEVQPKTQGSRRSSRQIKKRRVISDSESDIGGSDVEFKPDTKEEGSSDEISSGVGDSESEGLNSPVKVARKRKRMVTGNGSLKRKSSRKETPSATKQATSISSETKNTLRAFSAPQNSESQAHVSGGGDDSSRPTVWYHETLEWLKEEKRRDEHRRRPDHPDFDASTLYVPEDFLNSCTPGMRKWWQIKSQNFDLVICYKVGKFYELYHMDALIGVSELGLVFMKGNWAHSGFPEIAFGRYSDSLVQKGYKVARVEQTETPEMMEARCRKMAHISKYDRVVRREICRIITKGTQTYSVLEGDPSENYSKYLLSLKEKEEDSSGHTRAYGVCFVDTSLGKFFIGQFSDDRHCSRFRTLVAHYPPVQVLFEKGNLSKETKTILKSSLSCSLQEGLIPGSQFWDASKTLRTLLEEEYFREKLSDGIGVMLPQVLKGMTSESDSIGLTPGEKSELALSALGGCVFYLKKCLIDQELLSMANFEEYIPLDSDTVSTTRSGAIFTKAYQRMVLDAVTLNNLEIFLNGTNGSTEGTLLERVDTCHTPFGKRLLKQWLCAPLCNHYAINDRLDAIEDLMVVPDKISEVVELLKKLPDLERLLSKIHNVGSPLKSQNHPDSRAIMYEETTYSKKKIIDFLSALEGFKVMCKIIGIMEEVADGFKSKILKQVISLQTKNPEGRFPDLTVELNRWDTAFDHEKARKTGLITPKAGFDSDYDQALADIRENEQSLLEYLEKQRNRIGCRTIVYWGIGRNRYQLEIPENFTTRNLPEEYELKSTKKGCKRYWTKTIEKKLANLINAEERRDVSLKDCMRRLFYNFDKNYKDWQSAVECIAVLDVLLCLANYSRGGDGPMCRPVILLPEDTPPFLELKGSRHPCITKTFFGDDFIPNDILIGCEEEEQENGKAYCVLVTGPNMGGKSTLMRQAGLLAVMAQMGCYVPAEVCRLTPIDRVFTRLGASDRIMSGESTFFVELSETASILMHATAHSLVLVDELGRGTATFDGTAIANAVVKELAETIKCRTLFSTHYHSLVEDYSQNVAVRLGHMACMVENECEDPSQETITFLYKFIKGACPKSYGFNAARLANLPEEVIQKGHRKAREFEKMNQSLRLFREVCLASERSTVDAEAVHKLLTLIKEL
Chain of SETD1A 2-220 RRM_1 (domain begin residue: 2, domain end residue: 220), O15047 (O15047 whole entry): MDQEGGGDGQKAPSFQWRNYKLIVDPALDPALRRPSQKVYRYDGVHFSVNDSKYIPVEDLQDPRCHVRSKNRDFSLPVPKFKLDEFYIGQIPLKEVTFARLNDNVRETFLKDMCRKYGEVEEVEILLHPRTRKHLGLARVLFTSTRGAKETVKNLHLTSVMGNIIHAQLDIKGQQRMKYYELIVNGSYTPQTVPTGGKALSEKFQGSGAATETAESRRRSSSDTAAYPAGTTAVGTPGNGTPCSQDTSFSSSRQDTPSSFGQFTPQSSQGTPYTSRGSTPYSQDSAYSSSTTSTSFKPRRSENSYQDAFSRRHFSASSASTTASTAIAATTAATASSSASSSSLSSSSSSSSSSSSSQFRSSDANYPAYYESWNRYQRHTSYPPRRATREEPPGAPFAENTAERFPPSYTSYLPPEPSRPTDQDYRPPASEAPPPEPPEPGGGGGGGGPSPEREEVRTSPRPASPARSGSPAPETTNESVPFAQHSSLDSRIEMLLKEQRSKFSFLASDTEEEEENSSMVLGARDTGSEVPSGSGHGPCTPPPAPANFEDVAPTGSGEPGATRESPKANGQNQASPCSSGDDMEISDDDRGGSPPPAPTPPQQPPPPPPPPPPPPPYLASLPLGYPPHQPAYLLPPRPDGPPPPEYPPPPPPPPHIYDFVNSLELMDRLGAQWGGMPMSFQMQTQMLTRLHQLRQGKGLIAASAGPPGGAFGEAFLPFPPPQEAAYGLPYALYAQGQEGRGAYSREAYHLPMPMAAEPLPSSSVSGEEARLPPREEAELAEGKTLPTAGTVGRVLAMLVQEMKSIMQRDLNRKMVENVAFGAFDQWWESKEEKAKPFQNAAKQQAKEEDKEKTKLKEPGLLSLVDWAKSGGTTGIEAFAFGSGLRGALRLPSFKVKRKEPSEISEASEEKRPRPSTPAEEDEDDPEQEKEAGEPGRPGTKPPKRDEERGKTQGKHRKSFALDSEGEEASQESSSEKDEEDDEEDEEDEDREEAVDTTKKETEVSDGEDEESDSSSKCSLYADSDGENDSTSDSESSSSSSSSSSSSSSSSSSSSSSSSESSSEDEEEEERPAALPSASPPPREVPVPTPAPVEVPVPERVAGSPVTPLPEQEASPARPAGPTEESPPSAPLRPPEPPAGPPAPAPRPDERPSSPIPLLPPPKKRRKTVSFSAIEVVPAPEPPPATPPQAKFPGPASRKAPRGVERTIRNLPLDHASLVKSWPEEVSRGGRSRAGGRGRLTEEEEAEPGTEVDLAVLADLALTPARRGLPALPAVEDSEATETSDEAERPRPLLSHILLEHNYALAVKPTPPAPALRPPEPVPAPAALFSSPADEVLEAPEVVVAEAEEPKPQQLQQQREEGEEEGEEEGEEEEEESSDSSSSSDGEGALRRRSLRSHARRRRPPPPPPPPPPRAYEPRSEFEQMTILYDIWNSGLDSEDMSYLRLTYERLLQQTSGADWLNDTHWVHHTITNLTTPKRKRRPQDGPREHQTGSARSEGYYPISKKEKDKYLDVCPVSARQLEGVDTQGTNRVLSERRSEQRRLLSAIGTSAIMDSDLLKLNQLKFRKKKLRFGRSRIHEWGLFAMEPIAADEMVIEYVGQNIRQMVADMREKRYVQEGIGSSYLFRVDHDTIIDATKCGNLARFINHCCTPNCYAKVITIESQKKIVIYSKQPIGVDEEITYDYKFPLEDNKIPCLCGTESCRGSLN

Consider EWFTDHNGADVWLELP, for which, in assay [1], the “phage ELISA signal ratio” value turned out to be 4.99.

PHGITDVWAQWFVEML: the “phage ELISA signal ratio” value in [2] worked out at 5.27.

DHWWVWGWEAEEYIMP: the “phage ELISA signal ratio” value in assay [3] turned out to be 13.9.

As to LNDSEQWFTWAYKYVD, the “phage ELISA signal ratio” value in [4] came to 9.75.

As to TQEMWDWVMMIEMTEF, in [5], the “phage ELISA signal ratio” value came out at 14.

For AAPGSWDYSLLEFHYL, the “phage ELISA signal ratio” value in assay [6] is 3.03.

With WFGMEPEEQSMEWQKW, the “phage ELISA signal ratio” value in assay [1] worked out at 6.64.

Consider WGPFLSFQYAVDPTQE, for which the “phage ELISA signal ratio” value in [6] was determined as 19.1.

As to DNPNLTPGLWSWYTFF, in [3], the “phage ELISA signal ratio” value was determined as 11.4.

On to YMVEEHYYDLMQMLGS, for which the “phage ELISA signal ratio” value in assay [1] was found to be 11.

SHDMYEMIMWFFYQTE: the “phage ELISA signal ratio” value in assay [4] stood at 14.5.

For the molecule IFQYIVVQIGNTMYVI, the “phage ELISA signal ratio” value in assay [7] amounted to 9.03.

Regarding SPFDFWPLQSWWFKTM, the “phage ELISA signal ratio” value in [4] worked out at 9.75.

With TSYDPWVMEGMTQVVA, the “phage ELISA signal ratio” value was found to be 6.43 in assay [8] and 7.68 in assay [9].
